{
  "source": "the supplement of paper PMC11732987",
  "about": "“Enantioselective OTUD7B fragment discovery through chemoproteomics screening and high-throughput optimisation” (Communications Chemistry, 2025)",
  "experiment_in_all_cases": "log2 ratio of Biotin-Ahx-Ub-VS probe labelling (fragment/DMSO); higher = less target engagement (more negative = stronger competition), active = hit call of the paper (q ≤ 0.05, log2 ratio ≤ -1)",
  "settings_in_all_cases": "compound concentration: 200 uM; treatment time: 3 h",
  "key": {"[1]": {"target": "T1, USP19 (UniProt O94966)", "T1 sequence (whole entry)": "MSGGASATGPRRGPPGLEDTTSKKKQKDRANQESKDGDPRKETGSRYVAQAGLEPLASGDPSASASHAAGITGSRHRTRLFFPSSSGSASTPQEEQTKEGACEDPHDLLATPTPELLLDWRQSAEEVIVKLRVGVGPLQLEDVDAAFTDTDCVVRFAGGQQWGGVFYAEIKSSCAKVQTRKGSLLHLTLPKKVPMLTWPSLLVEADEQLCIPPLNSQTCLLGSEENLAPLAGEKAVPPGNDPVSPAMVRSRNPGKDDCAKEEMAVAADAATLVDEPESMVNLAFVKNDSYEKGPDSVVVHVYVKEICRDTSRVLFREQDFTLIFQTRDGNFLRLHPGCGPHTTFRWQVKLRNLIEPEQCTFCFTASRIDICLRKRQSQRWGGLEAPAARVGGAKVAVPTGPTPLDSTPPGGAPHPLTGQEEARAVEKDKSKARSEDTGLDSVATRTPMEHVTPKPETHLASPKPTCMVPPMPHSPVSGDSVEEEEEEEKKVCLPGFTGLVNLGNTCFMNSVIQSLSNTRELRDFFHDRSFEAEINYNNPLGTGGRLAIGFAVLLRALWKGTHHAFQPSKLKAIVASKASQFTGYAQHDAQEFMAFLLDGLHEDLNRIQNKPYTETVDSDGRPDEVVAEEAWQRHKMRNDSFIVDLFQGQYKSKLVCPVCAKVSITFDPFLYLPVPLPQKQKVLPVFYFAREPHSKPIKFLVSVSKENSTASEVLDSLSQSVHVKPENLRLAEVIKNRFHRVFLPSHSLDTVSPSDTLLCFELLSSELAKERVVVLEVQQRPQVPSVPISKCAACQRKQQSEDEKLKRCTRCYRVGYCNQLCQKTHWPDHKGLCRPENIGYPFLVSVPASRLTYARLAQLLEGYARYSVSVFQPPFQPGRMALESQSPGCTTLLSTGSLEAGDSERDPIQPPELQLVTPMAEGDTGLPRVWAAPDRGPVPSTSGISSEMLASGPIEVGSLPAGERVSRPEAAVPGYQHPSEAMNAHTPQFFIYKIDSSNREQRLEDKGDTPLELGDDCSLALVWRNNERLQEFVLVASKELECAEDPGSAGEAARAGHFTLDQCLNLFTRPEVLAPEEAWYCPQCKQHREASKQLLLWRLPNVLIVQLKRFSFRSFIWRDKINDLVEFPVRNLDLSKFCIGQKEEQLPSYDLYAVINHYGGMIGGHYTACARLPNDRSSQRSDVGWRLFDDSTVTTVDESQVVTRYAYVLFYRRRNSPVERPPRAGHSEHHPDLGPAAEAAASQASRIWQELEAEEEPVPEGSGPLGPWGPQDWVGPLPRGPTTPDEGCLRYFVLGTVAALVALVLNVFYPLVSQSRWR", "summary_of_the_method": "(§1)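 The table lists average log2 ratios of fragment over vehicle, from an unpaired t-test on global-median-normalised Spectronaut label-free quantities. Proteins with ≥2 unique peptides were used. Samples were HEK293T lysate (495 µg) treated in triplicate with fragment at 200 µM or vehicle for 3 h, then with Biotin-Ahx-Ub-VS (0.5 µM final) for 1 h, with labelled DUBs NeutrAvidin-enriched and run by diaPASEF LC-MS/MS.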"}, "[2]": {"target": "USP24 (UniProt Q9UPU5)", "sequence (Q9UPU5 whole entry)": "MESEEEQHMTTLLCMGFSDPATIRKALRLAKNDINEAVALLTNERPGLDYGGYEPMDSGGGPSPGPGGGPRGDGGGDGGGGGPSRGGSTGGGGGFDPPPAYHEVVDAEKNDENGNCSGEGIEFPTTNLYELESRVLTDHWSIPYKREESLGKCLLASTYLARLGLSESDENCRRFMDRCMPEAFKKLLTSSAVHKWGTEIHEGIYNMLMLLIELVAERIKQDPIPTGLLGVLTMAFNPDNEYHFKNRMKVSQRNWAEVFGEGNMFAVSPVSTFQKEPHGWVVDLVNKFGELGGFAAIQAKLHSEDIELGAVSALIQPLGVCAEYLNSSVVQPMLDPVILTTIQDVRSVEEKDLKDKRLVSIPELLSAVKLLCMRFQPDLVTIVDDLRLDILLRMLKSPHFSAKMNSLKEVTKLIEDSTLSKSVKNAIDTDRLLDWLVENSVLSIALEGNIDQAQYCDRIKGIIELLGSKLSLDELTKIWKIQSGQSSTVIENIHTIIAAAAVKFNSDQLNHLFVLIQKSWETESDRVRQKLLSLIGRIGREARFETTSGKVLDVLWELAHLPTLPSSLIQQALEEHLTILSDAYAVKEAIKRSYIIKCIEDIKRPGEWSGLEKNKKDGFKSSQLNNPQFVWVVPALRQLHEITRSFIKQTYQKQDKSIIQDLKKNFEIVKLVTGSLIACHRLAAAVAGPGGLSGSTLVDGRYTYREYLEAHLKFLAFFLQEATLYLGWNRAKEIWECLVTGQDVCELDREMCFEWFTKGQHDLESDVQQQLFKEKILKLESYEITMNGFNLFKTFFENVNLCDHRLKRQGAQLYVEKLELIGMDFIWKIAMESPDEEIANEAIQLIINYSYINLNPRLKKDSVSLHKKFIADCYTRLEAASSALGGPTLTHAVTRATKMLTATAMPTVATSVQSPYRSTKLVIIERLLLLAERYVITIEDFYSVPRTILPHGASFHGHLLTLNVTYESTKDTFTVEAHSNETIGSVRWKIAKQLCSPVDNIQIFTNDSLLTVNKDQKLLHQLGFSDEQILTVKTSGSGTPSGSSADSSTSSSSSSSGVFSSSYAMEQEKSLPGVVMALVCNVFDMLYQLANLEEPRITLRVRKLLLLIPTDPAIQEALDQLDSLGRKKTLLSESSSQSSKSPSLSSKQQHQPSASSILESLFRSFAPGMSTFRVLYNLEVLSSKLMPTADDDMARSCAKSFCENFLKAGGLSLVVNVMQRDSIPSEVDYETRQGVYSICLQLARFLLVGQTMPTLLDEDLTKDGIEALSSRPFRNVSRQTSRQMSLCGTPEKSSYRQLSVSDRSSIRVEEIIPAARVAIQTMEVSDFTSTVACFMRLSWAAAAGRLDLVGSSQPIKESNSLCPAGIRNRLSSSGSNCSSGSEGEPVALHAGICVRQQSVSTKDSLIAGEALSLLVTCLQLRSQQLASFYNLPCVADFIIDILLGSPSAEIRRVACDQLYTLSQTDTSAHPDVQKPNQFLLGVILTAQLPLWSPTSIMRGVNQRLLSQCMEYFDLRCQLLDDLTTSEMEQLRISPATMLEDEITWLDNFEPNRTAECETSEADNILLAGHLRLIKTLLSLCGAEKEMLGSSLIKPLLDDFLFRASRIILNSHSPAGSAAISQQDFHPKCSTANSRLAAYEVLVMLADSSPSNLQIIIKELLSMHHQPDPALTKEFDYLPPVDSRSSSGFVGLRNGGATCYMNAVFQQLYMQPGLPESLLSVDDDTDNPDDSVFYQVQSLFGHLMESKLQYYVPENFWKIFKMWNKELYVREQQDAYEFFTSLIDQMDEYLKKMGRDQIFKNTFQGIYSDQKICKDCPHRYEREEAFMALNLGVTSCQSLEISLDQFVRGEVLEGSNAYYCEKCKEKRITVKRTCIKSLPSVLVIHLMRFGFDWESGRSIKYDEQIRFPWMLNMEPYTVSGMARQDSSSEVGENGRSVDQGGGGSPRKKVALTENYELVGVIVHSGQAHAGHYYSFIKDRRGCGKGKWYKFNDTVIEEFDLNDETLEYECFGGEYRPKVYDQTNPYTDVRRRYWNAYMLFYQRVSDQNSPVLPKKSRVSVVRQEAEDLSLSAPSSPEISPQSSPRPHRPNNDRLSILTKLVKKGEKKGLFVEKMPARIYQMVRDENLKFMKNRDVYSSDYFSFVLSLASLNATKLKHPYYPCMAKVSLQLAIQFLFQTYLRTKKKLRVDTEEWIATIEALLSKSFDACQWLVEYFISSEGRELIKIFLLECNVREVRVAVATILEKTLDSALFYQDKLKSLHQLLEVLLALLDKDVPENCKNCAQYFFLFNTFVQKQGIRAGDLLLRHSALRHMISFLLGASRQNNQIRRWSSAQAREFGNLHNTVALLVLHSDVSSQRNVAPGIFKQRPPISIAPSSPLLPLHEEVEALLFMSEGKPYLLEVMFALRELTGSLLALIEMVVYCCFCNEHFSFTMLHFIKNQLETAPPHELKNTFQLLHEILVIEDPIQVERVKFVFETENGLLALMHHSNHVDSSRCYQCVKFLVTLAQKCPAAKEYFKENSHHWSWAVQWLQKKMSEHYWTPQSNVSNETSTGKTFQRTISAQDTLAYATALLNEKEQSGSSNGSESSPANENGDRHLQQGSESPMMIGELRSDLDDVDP", "summary_of_the_method": "as §1"}, "[3]": {"target": "T2, USP25 (UniProt Q9UHP3)", "T2 sequence (whole entry)": "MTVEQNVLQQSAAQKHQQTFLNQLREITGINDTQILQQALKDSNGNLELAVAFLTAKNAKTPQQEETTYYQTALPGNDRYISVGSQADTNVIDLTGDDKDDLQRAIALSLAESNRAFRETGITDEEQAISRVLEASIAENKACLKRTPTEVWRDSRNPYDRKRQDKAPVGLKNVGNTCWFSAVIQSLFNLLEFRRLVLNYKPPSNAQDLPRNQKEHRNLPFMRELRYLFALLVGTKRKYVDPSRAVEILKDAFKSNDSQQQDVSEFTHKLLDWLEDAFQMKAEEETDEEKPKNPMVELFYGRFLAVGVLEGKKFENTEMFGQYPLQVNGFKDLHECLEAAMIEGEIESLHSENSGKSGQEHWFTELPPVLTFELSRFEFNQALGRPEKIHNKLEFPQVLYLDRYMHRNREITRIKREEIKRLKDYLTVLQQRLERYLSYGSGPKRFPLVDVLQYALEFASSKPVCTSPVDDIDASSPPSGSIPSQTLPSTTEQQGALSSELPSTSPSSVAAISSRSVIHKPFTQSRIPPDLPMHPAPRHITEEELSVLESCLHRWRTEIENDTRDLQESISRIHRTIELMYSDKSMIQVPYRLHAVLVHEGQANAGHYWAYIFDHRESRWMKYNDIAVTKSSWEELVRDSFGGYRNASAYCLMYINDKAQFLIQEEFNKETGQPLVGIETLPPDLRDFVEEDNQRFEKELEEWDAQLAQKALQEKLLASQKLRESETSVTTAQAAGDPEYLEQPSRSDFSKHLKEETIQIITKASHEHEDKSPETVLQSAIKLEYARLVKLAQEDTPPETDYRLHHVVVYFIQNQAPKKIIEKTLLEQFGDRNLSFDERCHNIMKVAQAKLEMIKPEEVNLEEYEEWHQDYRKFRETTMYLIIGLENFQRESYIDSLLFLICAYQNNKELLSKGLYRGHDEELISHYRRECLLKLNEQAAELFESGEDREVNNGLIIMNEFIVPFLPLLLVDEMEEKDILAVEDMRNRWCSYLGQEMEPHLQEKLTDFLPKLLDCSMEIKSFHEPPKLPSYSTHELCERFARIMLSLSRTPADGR", "summary_of_the_method": "as §1"}, "[4]": {"target": "T3, USP28 (UniProt Q96RU2)", "T3 sequence (whole entry)": "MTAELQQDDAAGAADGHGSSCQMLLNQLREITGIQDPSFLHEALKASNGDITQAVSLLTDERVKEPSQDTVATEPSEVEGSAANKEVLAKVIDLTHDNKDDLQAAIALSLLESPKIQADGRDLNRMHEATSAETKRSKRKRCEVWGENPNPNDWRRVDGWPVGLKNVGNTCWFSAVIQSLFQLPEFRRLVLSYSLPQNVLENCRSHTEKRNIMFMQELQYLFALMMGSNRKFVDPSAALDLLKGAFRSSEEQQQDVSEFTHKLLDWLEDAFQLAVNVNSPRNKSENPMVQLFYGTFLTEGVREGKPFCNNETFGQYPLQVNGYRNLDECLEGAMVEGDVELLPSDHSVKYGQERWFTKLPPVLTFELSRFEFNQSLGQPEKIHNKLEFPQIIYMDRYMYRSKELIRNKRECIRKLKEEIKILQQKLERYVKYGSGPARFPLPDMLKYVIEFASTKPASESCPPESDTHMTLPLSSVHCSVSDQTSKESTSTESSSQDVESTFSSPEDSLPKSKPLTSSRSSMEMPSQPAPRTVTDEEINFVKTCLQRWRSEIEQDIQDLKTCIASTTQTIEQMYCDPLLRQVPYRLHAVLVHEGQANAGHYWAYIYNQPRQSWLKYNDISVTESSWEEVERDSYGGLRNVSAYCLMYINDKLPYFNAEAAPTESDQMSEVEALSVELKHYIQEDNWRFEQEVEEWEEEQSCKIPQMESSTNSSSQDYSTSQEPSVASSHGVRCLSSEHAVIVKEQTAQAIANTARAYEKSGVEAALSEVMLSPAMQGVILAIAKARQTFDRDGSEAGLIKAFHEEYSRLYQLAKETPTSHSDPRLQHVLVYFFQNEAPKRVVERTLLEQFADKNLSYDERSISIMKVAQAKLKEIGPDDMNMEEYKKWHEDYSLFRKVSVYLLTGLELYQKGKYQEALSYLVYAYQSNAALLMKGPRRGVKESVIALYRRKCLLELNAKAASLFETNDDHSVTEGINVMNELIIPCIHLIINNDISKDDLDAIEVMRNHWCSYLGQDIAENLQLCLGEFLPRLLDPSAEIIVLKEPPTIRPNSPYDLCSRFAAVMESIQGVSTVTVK", "summary_of_the_method": "as §1"}},
  "note": "A number with no mark means an inactive call.",
  "data": [
    {"molecule": "O=C(CCl)Nc1ccc(Cl)c(F)c1", "values": [
      {"measurement": "log2 ratio of Biotin-Ahx-Ub-VS probe labelling", "setting": "[1]", "result": -0.486},
      {"measurement": "log2 ratio of Biotin-Ahx-Ub-VS probe labelling", "setting": "[2]", "result": "-1.66 (active)"},
      {"measurement": "log2 ratio of Biotin-Ahx-Ub-VS probe labelling", "setting": "[3]", "result": "-1.62 (active)"},
      {"measurement": "log2 ratio of Biotin-Ahx-Ub-VS probe labelling", "setting": "[4]", "result": "-1.53 (active)"}
    ]}
  ]
}
